Out of some 53,000 sequences screened, about 3,700 (7%) were called active.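 How the source made its calls: active means gene knockdowns whose robust z-score for IL-1 alpha signal is at least 2 or at most -2, so actives lie on both sides; inactive means the rest.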 Shown is part of a subset that was picked to be rich in actives.

A short description of the experiment: Components of the Cytosolic LPS Sensing Pathway: Gene Identification via Genome-wide siRNA Screen. The following applies: RAW264.7 macrophages, IL-1a HTRF, actives lie on both sides, screened at 100 nM (by protocol), cells primed 5 h with Pam3CSK4 first. The source says: Non-canonical inflammasome activation by cytosolic LPS is a critical component of the host response to Gram-negative bacterial infection, however we lack a comprehensive understanding of the cellular processes that control this pathway. Here we describe a genome-wide siRNA screen to identify genes regulating the mouse macrophage IL-1 alpha response to cytosolic LPS.
RAW264.7 cells were maintained in complete DMEM media, comprising DMEM with 4.5 g/L glucose, 10% FBS (Gemini Bio-Products, West Sacramento, CA), 2 mM Glutamine (Lonza) and 20 mM HEPES (Lonza), hereafter complete DMEM.
The RNAi screen was conducted in 384-well format using the Ambion Silencer Mouse Genome siRNA Library (#4391425), which consists of three unique, nonoverlapping, nonpooled siRNAs for each of 17,000 gene targets. siRNA reagents ([…]) were stamped into 384-well white flat-bottom microplates (Corning, 3570) using a Velocity11 VPrep liquid handling system (Agilent) integrated into a BioCel robotic platform (Agilent) in columns 1-22, leaving columns 23-24 empty for negative (Ambion, Negative control #1) and positive (mouse Casp4) controls, respectively. The median value of each plate's negative control column was used to normalize sample wells, and the positive control was used to assess transfection efficiency and assay performance.
Lipofectamine RNAiMAX Transfection Reagent ([…]; Invitrogen) was added in […] serum-free, antibiotic-free media to plate wells using a Thermo Scientific Matrix WellMate and Microplate Stacker. Plates were incubated for 45 min at room temperature to allow for the sufficient formation of siRNA-lipid complexes. Cells were seeded at a density of 1x10^4 cells per well in 20 microL media containing 20% (vol/vol) FBS without antibiotics. The final concentration of siRNA in each well was 100 nM. Cells were cultured for 48h at 37 degrees C in 5% CO2 before addition of […] of TLR ligand Pam3CSK4 for 5 hours. The medium was then removed, replaced with […] growth media and cell were transfected with […] of LipidA and TransIT-TKO (Mirus) for 24 hour. At the end of the LipidA treatment, […] of supernatant was transferred to a 384 Greiner Bio-one non-binding low volume plate and […] of IL-1a HTRF reagent (Cisbio, 62MIL1APEH) was added and incubated at room temperature overnight. The plates were read on an EnVision plate reader (PerkinElmer). Cell viability was measured by adding 20ul Cell Titer Glo to the original plate and running a luminescence read on the EnVision. The quantified IL-1a signal for each siRNA gene-targeted well was divided by the median of the negative control wells and multiplied by 100 to achieve a negative control normalized value for each well/siRNA. This normalized value was then used to generate a robust z-score by first taking the log of each value and then by subtracting the median and dividing by the […].
As to GGAAGAAUCUGAUUCGUAATT against Snapc5, the z-score was -1.28 (inactive).

Consider GGUGCUGGUUUUUAAGAAATT against Hsbp1, for which the z-score was 1.84 (inactive).

As for GGCGACCACUUUGUCUACATT against Plekhg3, the z-score was 1.1 (inactive).

Regarding GGCUGGACACUGAGAAAAATT against Adcy4, the z-score was 1.63 (inactive).

On to GCACCUGGGCCUUUGAAUATT against Hes2, for which the z-score was -0.754 (inactive).

Regarding GGGUGAGAAAAUUCACGAGTT against Tubg2, the z-score was 0.536 (inactive).

On to GCGAUUGAAGUCUCAGGGATT against Nrde2, for which the z-score was -1.03 (inactive).

On to GCAGAGGGCAACUCGUAAGTT against Gm6034, for which the z-score was -0.843 (inactive).

As to GGCAGAAAGCAAAAUGUUUTT against Gata3, the z-score is -4.28 (active).

For GGAACUGAAGGGCAAUAUCTT against Kifc5b, the z-score is 1.99 (inactive).

Turning to GGGUGUGGCUGACUUUGAUTT against Otof, the z-score is -0.429 (inactive).

Take CGGUACUAAACAUUACCUCTT against Olfr633: the z-score was 0.957 (inactive).

On to GGCGCACACUUUCACCUAATT against Tmem170, for which the z-score is 0.194 (inactive).

For GGGUUUCAACGGCUGUGACTT against Mef2d, the z-score was -2.73 (active).

Turning to CCACAUCAAGUCUAUCAUCTT against Ryr1, the z-score is -1.19 (inactive).

Turning to GCAUCCUGAGCAGUGAUAUTT against Taar7b, the z-score was -1.75 (inactive).

Regarding GGAUCUUGAUCCACAUCUCTT against Padi6, the z-score is -2.47 (active).

With GGCCACAUUGUCCUAUCAGTT against Cdh16, the z-score was 0.0595 (inactive).

On to GGAAAUCCUUGACUACAUUTT against Cyp2b19, for which the z-score is 0.31 (inactive).

Take CGAUUAGUCUCUCAUUAUUTT against Ipo11: the z-score was -1.12 (inactive).

Consider GCCAGCUUUUAGUAUCAACTT against Sun1, for which the z-score is 2.4 (active).

On to GGAUAAGUGGUCUGCACUATT against Ube2c, for which the z-score is -0.412 (inactive).

In the case of GGCCAUAUCUUAAAGUUAATT against Hcfc1r1, the z-score is -0.246 (inactive).

Take GCCCUGUUUACACCUCUGATT against Sec23a: the z-score is -1.38 (inactive).

As for GGAGUGUAUGCAGAAGUUUTT against Dnajc24, the z-score is 1.49 (inactive).

Consider GCCAUUCUAGAACCUGUAGTT against Zwint, for which the z-score is -1.65 (inactive).

On to GGGAAGAAGACUGACAAGCTT against Lars, for which the z-score was 2.03 (active).

GGAGUGAAAUUUACUGGGUTT against Hdgfl3: the z-score was 1.28 (inactive).

Consider GGAGCCGUACAUCUUACACTT against Abhd1, for which the z-score was 0.33 (inactive).

With GGUGUUGAACAAGUGCGACTT against Tescl, the z-score was -0.987 (inactive).

The values are drawn from PubChem BioAssay AID1508600 (Functional Genomics Laboratory (NCATS/FGL), 2020).
